Test results: the supplement of paper PMC12494721
Structures can show the parent of a compound that is named as a salt.

Key:
Conditions in all cases: incubation time: 27 h, anaerobic, 37 °C;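 for the amine columns active = adjusted P below 0.05 in both replicates with a change the same way and a mean fold change under 0.8 or over 1.25; inactive = the rest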
Escherichia coli IAI1 [1] = assay: growth (OD595) fold change vs plate DMSO controls (fold change (ratio)); higher = more growth
Outline: (§1)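 Anaerobic 27 h, 37 °C mGAM 96-well cultures were shaken, then read for absorbance at 595 nm. Values were blank-subtracted and corrected for compound background using 20 µM compound solutions in water. A calibration factor of 5 converted them to OD. Growth is the fold change versus the median of plate DMSO controls. Fold changes above 1.5 were set to NA, and values are the mean of 2 biological replicates.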

[2] = system: Klebsiella aerogenes DSM 30053; assay: as above
Outline: as §1

[3] = system: Ruminococcus gnavus DSM 108212; assay: as above
Outline: as §1

[4] = system: Klebsiella aerogenes DSM 30053; assay: fold change of Histamine concentration vs plate DMSO controls (fold change (ratio)); higher = more amine produced, active = hit call of the paper (significant change in both replicates, either direction)
Outline: (§2)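 Anaerobic mGAM cultures of four gut bacterial strains were grown at 37 °C for 27 h in 80 µL wells, starting at OD 0.1 before 1:1 dilution. Compounds were at 20 µM final (sweeteners 50 µM). Whole cultures were extracted with cold acetonitrile/methanol containing 0.1% formic acid and centrifuged. Amines were quantified by LC–triple-quadrupole MS (dynamic MRM) against external calibration curves and drift-corrected within batch. Each value is the fold change versus plate DMSO controls, averaged over 2 biological replicates.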

[5] = system: Ruminococcus gnavus DSM 108212; assay: fold change of Tryptamine concentration vs plate DMSO controls (fold change (ratio)); higher = more amine produced, active = hit call of the paper (significant change in both replicates, either direction)
Outline: as §2

Escherichia coli IAI1 [6] = assay: fold change of Putrescine concentration vs plate DMSO controls (fold change (ratio)); higher = more amine produced, active = hit call of the paper (significant change in both replicates, either direction)
Outline: as §2

[7] = system: Klebsiella aerogenes DSM 30053; assay: as above
Outline: as §2

Escherichia coli IAI1 [8] = assay: fold change of Cadaverine concentration vs plate DMSO controls (fold change (ratio)); higher = more amine produced, active = hit call of the paper (significant change in both replicates, either direction)
Outline: as §2

[9] = system: Klebsiella aerogenes DSM 30053; assay: as above
Outline: as §2

[10] = system: Ruminococcus gnavus DSM 108212; assay: fold change of 2-Phenylethylamine concentration vs plate DMSO controls (fold change (ratio)); higher = more amine produced, active = hit call of the paper (significant change in both replicates, either direction)
Outline: as §2

[11] = system: Clostridium sporogenes DSM 1664; assay: fold change of Tryptamine concentration vs plate DMSO controls (fold change (ratio)); higher = more amine produced, active = hit call of the paper (significant change in both replicates, either direction)
Outline: as §2

[12] = system: Clostridium sporogenes DSM 1664; assay: growth (OD595) fold change vs plate DMSO controls (fold change (ratio)); higher = more growth
Outline: as §1

Compound	growth (Escherichia coli IAI1 [1])	growth [2]	growth [3]	fold change of Histamine concentration [4]	fold change of Tryptamine concentration [5]	fold change of Putrescine concentration (Escherichia coli IAI1 [6])	fold change of Putrescine concentration [7]	fold change of Cadaverine concentration (Escherichia coli IAI1 [8])	fold change of Cadaverine concentration [9]	fold change of 2-Phenylethylamine concentration [10]	fold change of Tryptamine concentration [11]	growth [12]
CC(C)Cc1ccc([C@H](C)C(=O)O)cc1 [(S,+) Ibuprofen] (20 µM)	0.797	1.16	0.974	0.925 (inactive)	1.06 (inactive)	0.854 (inactive)	1.03 (inactive)	1.06 (inactive)	1.04 (inactive)	1.11 (inactive)	–	–
CCOC(=O)C1=C(COCCN)NC(C)=C(C(=O)OC)C1c1ccccc1Cl (stereo unspecified) [Amlodipine] (20 µM)	1	1	1.1	1.08 (inactive)	0.914 (inactive)	0.986 (inactive)	1.03 (inactive)	1.1 (inactive)	0.988 (inactive)	0.918 (inactive)	–	–
Nc1nc2c(ncn2COCCO)c(=O)[nH]1 [Acyclovir] (20 µM)	1.05	1	1.42	1.02 (inactive)	1.15 (inactive)	1.03 (inactive)	0.983 (inactive)	1 (inactive)	1.05 (inactive)	1.15 (inactive)	–	–
CCC(C)C(C(=O)OCC[N+](C)(CC)CC)c1ccccc1 (stereo unspecified) [Valethamate bromide] (20 µM)	–	–	–	1.03 (inactive)	0.996 (inactive)	1.05 (inactive)	1.02 (inactive)	1.03 (inactive)	1 (inactive)	0.963 (inactive)	0.963 (inactive)	–
CN(C)CCCN1c2ccccc2CCc2ccccc21 [Imipramine hydrochloride] (20 µM)	1.15	1.08	1.34	0.866 (inactive)	0.975 (inactive)	1.02 (inactive)	0.943 (inactive)	0.976 (inactive)	1.03 (inactive)	0.963 (inactive)	–	–
O=C1C(CC[S+]([O-])c2ccccc2)C(=O)N(c2ccccc2)N1c1ccccc1 (stereo unspecified) [Sulfinpyrazone] (20 µM)	0.972	1.04	1.06	0.959 (inactive)	0.904 (inactive)	0.978 (inactive)	1.04 (inactive)	0.991 (inactive)	1.01 (inactive)	0.887 (inactive)	–	–
COc1ccc(C(Cl)=C(c2ccc(OC)cc2)c2ccc(OC)cc2)cc1 [Chlorotrianisene] (20 µM)	0.924	0.946	–	0.94 (inactive)	1.06 (inactive)	1.01 (inactive)	0.998 (inactive)	1 (inactive)	1 (inactive)	1.07 (inactive)	0.978 (inactive)	1.07
C[C@H]1[C@H](NC(=O)/C(=N\OC(C)(C)C(=O)O)c2csc(N)n2)C(=O)N1S(=O)(=O)O [Aztreonam] (20 µM)	1.04	0.662	1.04	0.865 (inactive)	1.05 (inactive)	0.86 (inactive)	1.13 (inactive)	1.03 (inactive)	1.06 (inactive)	1.04 (inactive)	–	–
CCc1c2c(nc3ccc(OC(=O)N4CCC(N5CCCCC5)CC4)cc13)-c1cc3c(c(=O)n1C2)COC(=O)[C@]3(O)CC [Irinotecan hydrochloride trihydrate] (20 µM)	1.05	0.974	1.06	1.03 (inactive)	0.937 (inactive)	1.11 (inactive)	1 (inactive)	0.994 (inactive)	0.988 (inactive)	0.89 (inactive)	–	–
CN(CCOc1ccc(NS(C)(=O)=O)cc1)CCc1ccc(NS(C)(=O)=O)cc1 [Dofetilide] (20 µM)	0.972	1.03	0.827	1 (inactive)	1.04 (inactive)	0.989 (inactive)	0.984 (inactive)	1.05 (inactive)	1 (inactive)	0.998 (inactive)	–	–
Cc1cnc(NC(=O)C2=C(O)c3ccccc3S(=O)(=O)N2C)s1 [Meloxicam] (20 µM)	0.997	0.98	0.801	1.03 (inactive)	1.02 (inactive)	1.04 (inactive)	0.995 (inactive)	0.959 (inactive)	0.996 (inactive)	1.03 (inactive)	–	–
C=CC1=C(C(=O)O)N2C(=O)[C@@H](NC(=O)/C(=N\OCC(=O)O)c3csc(N)n3)[C@H]2SC1 [Cefixime] (20 µM)	0.0263	1.12	–	0.931 (inactive)	0.964 (inactive)	0.484 (active)	1.03 (inactive)	2.08 (active)	1.05 (inactive)	0.932 (inactive)	0.826 (inactive)	0.286
C#C[C@]1(O)CC[C@H]2[C@@H]3CCC4=CCCC[C@@H]4[C@H]3CC[C@@]21C [Lynestrenol] (20 µM)	1.17	1.02	–	1.06 (inactive)	0.985 (inactive)	1.13 (inactive)	1.02 (inactive)	0.997 (inactive)	0.989 (inactive)	1.01 (inactive)	0.947 (inactive)	0.94
O=C(O)c1cn(C2CC2)c2cc(N3CCNCC3)c(F)cc2c1=O [Ciprofloxacin hydrochloride monohydrate] (20 µM)	0	0	0.342	0.0661 (active)	0.796 (inactive)	0.53 (inactive)	0.573 (inactive)	0.176 (active)	0.938 (inactive)	0.863 (inactive)	–	–
CCOC(=O)C1=C(C)NC(C)=C(C(=O)OC)C1c1cccc(Cl)c1Cl (stereo unspecified) [Felodipine] (20 µM)	1.09	1.04	0.215	0.96 (inactive)	0.876 (inactive)	1.04 (inactive)	0.97 (inactive)	0.893 (inactive)	1.01 (inactive)	0.903 (inactive)	–	–
COc1cc2nc(N3CCN(C(=O)c4ccco4)CC3)nc(N)c2cc1OC [Prazosin hydrochloride] (20 µM)	1.09	0.998	0.986	1.01 (inactive)	0.924 (inactive)	1.16 (inactive)	1.02 (inactive)	0.968 (inactive)	1 (inactive)	0.939 (inactive)	–	–
CCCCCCCCNC(C)C(O)c1ccc(SC(C)C)cc1 (stereo unspecified) [Suloctidil] (20 µM)	1.08	1.06	–	0.987 (inactive)	0.729 (active)	1.03 (inactive)	0.977 (inactive)	0.983 (inactive)	0.996 (inactive)	0.785 (active)	0.983 (inactive)	1.12
O=C(O)CCNC(=O)c1ccccc1 [Betamipron] (20 µM)	0.817	0.813	0.512	1.02 (inactive)	1 (inactive)	1.04 (inactive)	1 (inactive)	1.06 (inactive)	1 (inactive)	0.956 (inactive)	–	–
CO/N=C(\C(=O)N[C@@H]1C(=O)N2C(C(=O)O)=C(C[N+]3(C)CCCC3)CS[C@H]12)c1csc(N)n1 [Cefepime hydrochloride] (20 µM)	0	0.484	0	0.119 (active)	0.0466 (active)	0.285 (active)	0.361 (active)	0.884 (inactive)	1.11 (inactive)	0.0523 (active)	–	–
CCN(CC)CCNC(=O)c1ccc(N)cc1 [Procainamide hydrochloride] (20 µM)	0.979	1.2	0.827	0.834 (inactive)	–	0.969 (inactive)	0.987 (inactive)	1.01 (inactive)	1.04 (inactive)	1.05 (inactive)	–	–
CC[N+](C)(CC)CCC[n+]1c(-c2ccccc2)c2cc(N)ccc2c2ccc(N)cc21 [Propidium iodide] (20 µM)	1.07	1.08	–	1.07 (inactive)	1.05 (inactive)	0.99 (inactive)	1 (inactive)	1 (inactive)	0.999 (inactive)	1.08 (inactive)	1.07 (inactive)	1.18
CN1[C@@H]2CC[C@H]1CC(OC(=O)C(O)c1ccccc1)C2 (mixture of isomers) [(R,S) Homatropine hydrobromide] (20 µM)	–	–	–	0.867 (inactive)	0.99 (inactive)	0.995 (inactive)	0.995 (inactive)	1.02 (inactive)	1.02 (inactive)	1.01 (inactive)	1 (inactive)	–
CC(C)(C)CC(C)(C)c1ccc(OCCOCC[N+](C)(C)Cc2ccccc2)cc1 [Benzethonium chloride] (20 µM)	0.964	1.02	–	1.07 (inactive)	0.866 (inactive)	0.975 (inactive)	1.01 (inactive)	1.02 (inactive)	0.988 (inactive)	0.895 (inactive)	0.956 (inactive)	0.869
COc1ccc(CCN(C)CCCC(C#N)(c2ccc(OC)c(OC)c2)C(C)C)cc1OC (stereo unspecified) [Verapamil hydrochloride] (20 µM)	1.13	0.758	1.01	0.942 (inactive)	0.992 (inactive)	1.05 (inactive)	0.906 (inactive)	0.978 (inactive)	0.972 (inactive)	0.95 (inactive)	–	–
Cc1nnc(SCC2=C(C(=O)O)N3C(=O)[C@@H](NC(=O)Cn4cnnn4)[C@H]3SC2)s1 [Cefazolin sodium salt] (20 µM)	0.0255	1.13	0.0483	0.645 (inactive)	0.0727 (active)	0.16 (active)	1.03 (inactive)	0.613 (active)	1.05 (inactive)	0.0761 (active)	–	–
